Active and inactive are the calls of the source.
Experiments:
[1] = tested on: PRMT1 (protein arginine N-methyltransferase 1); assay: PRMT1 binders on small-molecule microarrays, primary screen, biochemical, small-molecule microarray, 635 nm fluorescence (AID 1088); conditions: small-molecule microarray binding, higher = more signal;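 note: binding of Prmt1 protein to compounds spotted on small-molecule microarray slides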
[2] = yeast growth modulation, basal conditions, primary screen, YJM789 clinical isolate, OD600, 24 h (AID 1089);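 note: growth of clinical yeast isolate S. cerevisiae YJM 789 seeded 1000 cells per well; test concentration not given here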; conditions: S. cerevisiae YJM789 growth, higher = more signal, called active from +8 up or from −8 down
[3] = fission yeast growth modulation, primary screen, strain 972, OD600, 24 h, no modulator (AID 1090);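 note: basal condition with compound alone and no growth modifier present; test concentration not given here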; conditions: S. pombe 972 growth, higher = more signal, called active from +8 up or from −8 down
[4] = S. cerevisiae growth modulation with rapamycin, primary screen, strain BY4716, OD600, 96 h (AID 1091); conditions: higher = more signal, called active from +8 up or from −8 down; note: test concentration not given here
[5] = molecular target: Torsin-1A-interacting protein 2 (Homo sapiens) (UniProt Q8NFQ8); assay: LULL1 binders on small-molecule microarray, primary screen, cell lysate, human LULL1 lysate, 635/667 nm fluorescence (AID 1092); conditions: hLULL1 lysate binding, 635 nm fluorescence, higher = more signal;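 note: probe is lysate of COS7 cells overexpressing human LULL1; score merges per-feature 667 nm fluorescence with signal-to-noise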
Sequence of Torsin-1A-interacting protein 2 (Homo sapiens) (Q8NFQ8 whole entry, looked up): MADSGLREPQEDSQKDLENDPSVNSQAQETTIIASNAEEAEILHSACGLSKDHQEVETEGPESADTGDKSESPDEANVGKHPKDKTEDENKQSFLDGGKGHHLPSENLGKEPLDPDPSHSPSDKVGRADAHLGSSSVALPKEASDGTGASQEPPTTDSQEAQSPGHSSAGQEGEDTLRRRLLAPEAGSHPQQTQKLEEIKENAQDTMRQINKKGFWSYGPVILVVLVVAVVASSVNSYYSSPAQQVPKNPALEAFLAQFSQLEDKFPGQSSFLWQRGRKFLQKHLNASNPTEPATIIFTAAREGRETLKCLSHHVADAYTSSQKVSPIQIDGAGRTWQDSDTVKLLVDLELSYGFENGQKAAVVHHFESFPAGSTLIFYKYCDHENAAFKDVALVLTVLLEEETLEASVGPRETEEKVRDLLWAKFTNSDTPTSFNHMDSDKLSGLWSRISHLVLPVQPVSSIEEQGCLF

[6] = E. coli growth modulation, two-sided OD650, primary screen, E. coli filamentation project, strain DRC41, 24 h (AID 1093); conditions: OD650, 24 h, higher = more signal, called active from +8 up or from −8 down;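 note: MC1000 strain lacking acrAB efflux and sulA so SOS filamentation is blocked; test concentration not given here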
[7] = small-molecule microarray binders of probe aLefty2, primary screen, biochemical, biotinylated probe, 635/667 nm fluorescence (AID 1094); conditions: higher = more signal;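 note: score merges spot fluorescence near 667 nm with spot signal-to-noise ratio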
[8] = tested on: Noggin (protein binding on small-molecule microarray); assay: Noggin binders on small-molecule microarray, primary screen, biochemical, 635/667 nm fluorescence (AID 1095); conditions: 635 nm fluorescence, higher = more signal;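 note: score merges 667 nm feature fluorescence with signal to noise over triplicate slides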
[9] = molecular target: Neurogenic locus notch homolog protein 3 (Homo sapiens) (UniProt Q9UM47); assay: NOTCH3 binders on small-molecule microarray, primary screen, biochemical, 635/667 nm fluorescence (AID 1096); conditions: NOTCH3 binding, 635 nm fluorescence, higher = more signal
Sequence of Neurogenic locus notch homolog protein 3 (Homo sapiens) (Q9UM47 whole entry, looked up): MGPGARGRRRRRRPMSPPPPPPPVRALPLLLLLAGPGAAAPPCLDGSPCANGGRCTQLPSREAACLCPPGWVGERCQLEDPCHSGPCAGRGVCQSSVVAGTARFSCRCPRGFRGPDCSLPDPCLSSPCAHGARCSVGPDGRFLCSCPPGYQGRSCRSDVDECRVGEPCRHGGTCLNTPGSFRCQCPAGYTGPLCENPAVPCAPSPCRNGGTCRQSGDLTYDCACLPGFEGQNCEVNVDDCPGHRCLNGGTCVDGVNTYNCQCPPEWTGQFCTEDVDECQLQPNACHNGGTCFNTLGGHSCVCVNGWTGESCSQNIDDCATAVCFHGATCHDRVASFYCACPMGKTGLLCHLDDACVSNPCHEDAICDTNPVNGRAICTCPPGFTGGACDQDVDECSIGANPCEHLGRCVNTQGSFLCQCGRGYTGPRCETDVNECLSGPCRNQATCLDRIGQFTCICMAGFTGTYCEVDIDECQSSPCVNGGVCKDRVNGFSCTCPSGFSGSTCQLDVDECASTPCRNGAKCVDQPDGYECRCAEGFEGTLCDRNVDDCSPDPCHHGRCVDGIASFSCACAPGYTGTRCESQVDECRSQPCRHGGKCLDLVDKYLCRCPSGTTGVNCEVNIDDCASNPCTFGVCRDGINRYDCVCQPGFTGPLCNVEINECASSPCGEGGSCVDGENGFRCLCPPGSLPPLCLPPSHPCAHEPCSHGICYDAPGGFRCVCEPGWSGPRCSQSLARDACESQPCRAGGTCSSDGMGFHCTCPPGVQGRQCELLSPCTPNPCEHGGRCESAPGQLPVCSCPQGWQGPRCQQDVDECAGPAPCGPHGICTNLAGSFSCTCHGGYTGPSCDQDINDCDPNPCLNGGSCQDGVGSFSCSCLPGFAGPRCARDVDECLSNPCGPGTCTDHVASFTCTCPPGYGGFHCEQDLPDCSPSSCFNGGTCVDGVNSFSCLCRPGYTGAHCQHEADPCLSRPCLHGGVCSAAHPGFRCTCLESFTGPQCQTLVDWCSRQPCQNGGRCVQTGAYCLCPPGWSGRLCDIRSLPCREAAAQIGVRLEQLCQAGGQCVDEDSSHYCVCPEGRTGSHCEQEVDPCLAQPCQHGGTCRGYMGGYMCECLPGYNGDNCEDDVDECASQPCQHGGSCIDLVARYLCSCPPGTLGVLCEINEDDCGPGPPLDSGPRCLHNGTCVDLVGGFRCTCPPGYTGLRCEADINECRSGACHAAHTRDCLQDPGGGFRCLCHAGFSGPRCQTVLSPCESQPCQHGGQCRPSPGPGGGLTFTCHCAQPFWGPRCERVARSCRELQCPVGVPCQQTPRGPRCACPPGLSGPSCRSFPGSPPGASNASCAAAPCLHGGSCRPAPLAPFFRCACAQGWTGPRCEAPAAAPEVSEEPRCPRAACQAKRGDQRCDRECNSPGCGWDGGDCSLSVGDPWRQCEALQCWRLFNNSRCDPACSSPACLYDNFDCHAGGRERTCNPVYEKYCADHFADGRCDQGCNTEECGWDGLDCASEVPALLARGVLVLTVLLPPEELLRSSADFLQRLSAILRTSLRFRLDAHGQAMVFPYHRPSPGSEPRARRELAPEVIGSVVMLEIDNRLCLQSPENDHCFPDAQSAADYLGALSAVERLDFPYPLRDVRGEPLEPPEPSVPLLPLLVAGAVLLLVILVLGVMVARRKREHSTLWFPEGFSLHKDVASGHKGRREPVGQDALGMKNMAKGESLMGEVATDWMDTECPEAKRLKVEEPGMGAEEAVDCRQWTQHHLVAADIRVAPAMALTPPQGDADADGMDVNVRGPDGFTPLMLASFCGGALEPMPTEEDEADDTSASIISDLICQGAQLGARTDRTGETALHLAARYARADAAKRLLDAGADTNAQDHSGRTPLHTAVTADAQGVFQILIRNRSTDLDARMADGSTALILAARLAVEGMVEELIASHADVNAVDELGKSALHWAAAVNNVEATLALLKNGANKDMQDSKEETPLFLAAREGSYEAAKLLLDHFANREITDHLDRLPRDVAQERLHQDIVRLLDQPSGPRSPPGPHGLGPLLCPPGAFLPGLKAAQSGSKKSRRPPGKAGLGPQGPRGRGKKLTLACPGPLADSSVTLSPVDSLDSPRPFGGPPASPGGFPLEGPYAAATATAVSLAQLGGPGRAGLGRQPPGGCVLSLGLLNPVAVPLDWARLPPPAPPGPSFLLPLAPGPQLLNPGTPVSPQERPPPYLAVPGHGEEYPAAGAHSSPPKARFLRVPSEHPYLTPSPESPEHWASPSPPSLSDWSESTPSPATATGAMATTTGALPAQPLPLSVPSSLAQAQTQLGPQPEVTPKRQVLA

[10] = small-molecule microarray binders of probe aEGFR, primary screen, biochemical, biotinylated probe, 635/667 nm fluorescence (AID 1097); conditions: higher = more signal;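 note: probe is a biotinylated anti-EGFR antibody binding compounds printed on slides; score combines fluorescence near 667 nm and signal to noise of each spot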
[11] = tested on: Plasmodium falciparum Sir2 (PF13_0152, Sir2A); assay: pfSir2 binders on small-molecule microarrays, primary screen, biochemical, small-molecule microarray, 635 nm fluorescence (AID 1098); conditions: small-molecule microarray binding, fluorescence 635 nm; higher = more signal;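 note: score merges spot fluorescence intensity with its signal-to-noise ratio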
[12] = small-molecule microarray binders of probe aDKK1, primary screen, biochemical, biotinylated probe, 635/667 nm fluorescence (AID 1099); conditions: higher = more signal;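 note: score merges 667nm spot fluorescence with signal to noise across triplicate slides; reference of the scale not given here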
[13] = small-molecule microarray binders of probe aCHRDL2, primary screen, biochemical, biotinylated probe, 635/667 nm fluorescence (AID 1100); conditions: higher = more signal
[14] = splicing luciferase reporter signal modulators, primary screen, spliceosome inhibition project, cell-based, HEK293, splice +/- reporter (AID 1101); conditions: luminescence, 24 h, higher = more signal, called active from +8 up or from −8 down;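 note: HEK293 cells carrying a splicing-competent luciferase reporter gene; test concentration not given here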
[15] = molecular target: Fibroblast growth factor 10 (Homo sapiens) (UniProt O15520); assay: FGF10 binders on small-molecule microarrays, primary screen, biochemical, small-molecule microarray, 635 nm fluorescence (AID 1102); conditions: FGF10 binding, fluorescence 635 nm, higher = more signal
Sequence of Fibroblast growth factor 10 (Homo sapiens) (O15520 whole entry, looked up): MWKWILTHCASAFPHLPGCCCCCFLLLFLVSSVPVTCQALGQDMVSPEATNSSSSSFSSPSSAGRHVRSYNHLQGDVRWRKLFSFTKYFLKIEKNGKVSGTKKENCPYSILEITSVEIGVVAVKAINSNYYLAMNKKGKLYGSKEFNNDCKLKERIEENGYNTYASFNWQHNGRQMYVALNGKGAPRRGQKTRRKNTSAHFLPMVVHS

[16] = tested on: glycogen synthase kinase-3 (GSK3A per assay name; protocol says GSK3B); assay: GSK3 binders on small-molecule microarrays, primary screen, biochemical, small-molecule microarray, 635 nm fluorescence, GSK3A (AID 1103); conditions: small-molecule microarray binding, fluorescence 635 nm; higher = more signal; note: the record names both GSK3A and GSK3B
[17] = molecular target: Epidermal growth factor receptor (Homo sapiens) (UniProt P00533); assay: EGFR binders on small-molecule microarrays, primary screen, biochemical, small-molecule microarray, 635 nm fluorescence (AID 1104); conditions: EGFR binding, higher = more signal;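 note: score merges 667 nm emission intensity with spot signal to noise over triplicate slides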
Sequence of Epidermal growth factor receptor (Homo sapiens) (P00533 whole entry, looked up): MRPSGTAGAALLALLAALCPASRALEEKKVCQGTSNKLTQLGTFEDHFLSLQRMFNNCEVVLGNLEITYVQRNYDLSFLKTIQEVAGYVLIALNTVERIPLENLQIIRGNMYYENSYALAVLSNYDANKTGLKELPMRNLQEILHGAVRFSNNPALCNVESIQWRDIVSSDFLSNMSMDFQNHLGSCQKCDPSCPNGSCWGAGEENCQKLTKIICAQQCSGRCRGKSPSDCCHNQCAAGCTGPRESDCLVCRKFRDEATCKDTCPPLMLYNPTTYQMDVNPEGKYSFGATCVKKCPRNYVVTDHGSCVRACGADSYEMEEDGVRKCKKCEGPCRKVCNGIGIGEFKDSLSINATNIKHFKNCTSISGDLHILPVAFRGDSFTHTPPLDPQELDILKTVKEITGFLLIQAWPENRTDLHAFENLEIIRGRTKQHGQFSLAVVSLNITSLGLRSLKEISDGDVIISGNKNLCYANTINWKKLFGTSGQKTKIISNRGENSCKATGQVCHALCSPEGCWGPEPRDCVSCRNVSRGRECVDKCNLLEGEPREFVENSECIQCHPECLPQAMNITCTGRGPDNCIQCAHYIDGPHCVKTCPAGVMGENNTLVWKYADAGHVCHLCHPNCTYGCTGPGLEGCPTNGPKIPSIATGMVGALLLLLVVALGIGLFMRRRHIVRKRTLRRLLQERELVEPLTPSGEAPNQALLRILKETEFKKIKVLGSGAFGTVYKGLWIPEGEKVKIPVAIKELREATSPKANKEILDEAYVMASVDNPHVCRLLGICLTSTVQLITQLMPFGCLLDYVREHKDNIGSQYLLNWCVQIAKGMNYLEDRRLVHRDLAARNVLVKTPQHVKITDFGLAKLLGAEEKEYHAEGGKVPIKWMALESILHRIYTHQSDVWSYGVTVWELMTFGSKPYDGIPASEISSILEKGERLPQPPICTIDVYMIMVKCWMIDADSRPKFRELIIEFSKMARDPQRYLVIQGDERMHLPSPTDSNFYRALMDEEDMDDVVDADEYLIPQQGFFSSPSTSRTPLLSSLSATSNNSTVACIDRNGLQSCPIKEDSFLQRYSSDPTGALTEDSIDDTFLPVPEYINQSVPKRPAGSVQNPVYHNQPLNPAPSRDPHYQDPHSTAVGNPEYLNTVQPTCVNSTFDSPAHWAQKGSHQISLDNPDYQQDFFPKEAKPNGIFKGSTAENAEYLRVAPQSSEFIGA

[18] = molecular target: Follistatin-related protein 3 (Homo sapiens) (UniProt O95633); assay: FSTL3 binders on small-molecule microarrays, primary screen, biochemical, small-molecule microarray, 635 nm fluorescence (AID 1105); conditions: FSTL3 binding, higher = more signal;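 note: score merges emission near 667 nm and signal to noise per printed spot across three slides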
Sequence of Follistatin-related protein 3 (Homo sapiens) (O95633 whole entry, looked up): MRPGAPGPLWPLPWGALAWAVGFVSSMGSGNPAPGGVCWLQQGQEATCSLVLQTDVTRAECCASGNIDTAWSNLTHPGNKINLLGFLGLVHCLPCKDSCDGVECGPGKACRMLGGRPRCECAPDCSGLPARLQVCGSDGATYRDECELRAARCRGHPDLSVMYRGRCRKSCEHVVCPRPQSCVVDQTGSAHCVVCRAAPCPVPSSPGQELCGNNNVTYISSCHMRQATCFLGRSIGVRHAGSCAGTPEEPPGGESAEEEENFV

[19] = molecular target: Dickkopf-related protein 1 (Homo sapiens) (UniProt O94907); assay: DKK1 binders on small-molecule microarrays, primary screen, biochemical, small-molecule microarray, 635 nm fluorescence scan (AID 1106); conditions: DKK1 binding, higher = more signal;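 note: score merges emission near 667 nm with signal to noise over three replicate slides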
Sequence of Dickkopf-related protein 1 (Homo sapiens) (O94907 whole entry, looked up): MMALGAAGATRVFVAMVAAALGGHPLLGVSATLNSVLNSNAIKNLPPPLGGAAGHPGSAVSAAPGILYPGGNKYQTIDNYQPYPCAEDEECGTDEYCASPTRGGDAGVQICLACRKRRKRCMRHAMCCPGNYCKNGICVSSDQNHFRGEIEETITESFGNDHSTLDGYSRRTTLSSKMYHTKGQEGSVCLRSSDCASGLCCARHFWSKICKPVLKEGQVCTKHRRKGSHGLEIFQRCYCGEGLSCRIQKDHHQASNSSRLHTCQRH

[20] = tested on: Inhibin beta A chain (activin A); assay: INHBA (activin A) binders on microarrays, primary screen, biochemical, small-molecule microarray, 635 nm fluorescence scan (AID 1107); conditions: small-molecule microarray binding, higher = more signal;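 note: mouse activin A protein probed at 4.33 µg/mL on printed slides; score merges bound-protein fluorescence near 667 nm with spot signal-to-noise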

| Structure (SMILES) | composite z-score [1] | z-score [2] | z-score [3] | z-score [4] | composite z-score [5] | z-score [6] | composite z-score [7] | composite z-score [8] | composite z-score [9] | composite z-score [10] | composite z-score [11] | composite z-score [12] | composite z-score [13] | z-score [14] | composite z-score [15] | composite z-score [16] | composite z-score [17] | composite z-score [18] | composite z-score [19] | composite z-score [20] |
| --- | --- | --- | --- | --- | --- | --- | --- | --- | --- | --- | --- | --- | --- | --- | --- | --- | --- | --- | --- | --- |
| Cc1ccc(S[C@]2(C(=O)NCC(F)(F)F)CC(=O)N(C(C)C)[C@@H]2c2ccc(CO)cc2I)cc1 | -0.466 | -0.0408 (inactive) | -0.704 (inactive) | 2.23 (inactive) | 1.15 | 0.0493 (inactive) | -0.0873 | -1.13 | -1.01 | -0.2 | 0.903 | 0.372 | 0.893 | -0.465 (inactive) | 0.203 | -0.547 | -0.619 | -1.02 | -0.78 | 0.743 |
| COc1cc2c(cc1OC)CN(C(=O)[C@@H]1[C@H]3C(=O)O[C@H](c4ccccc4)[C@H](c4ccccc4)N3[C@H](c3ccc(O)cc3)[C@@]13C(=O)Nc1ccc(C#CC4(O)CCCCCC4)cc13)CC2 | 1.55 | 0.739 (inactive) | -0.0727 (inactive) | 0.257 (inactive) | 3.46 | 0.395 (inactive) | -0.232 | 1.59 | 1.08 | 0.0685 | 1.41 | -0.767 | -0.692 | 0.263 (inactive) | 1.28 | 1.29 | 0.458 | 0.498 | 0.474 | -0.439 |
| CC(C)C(CO)N1C(=O)[C@@H]2[C@H]3C(=O)OCC=C[C@H]3OC23C=CCN(C(C)C)C(=O)[C@@H]13 (stereo not given in full) | 0.261 | 0.58 (inactive) | 0.38 (inactive) | 0.136 (inactive) | 1.4 | 1.99 (inactive) | -0.273 | 0.503 | 0.51 | -0.194 | -0.542 | -0.202 | -0.25 | 0.181 (inactive) | -0.321 | 0.269 | 0.0755 | 0.354 | 0.254 | 0.756 |
| [N-]=[N+]=Nc1ccccc1[C@H]1OC(c2ccc(OCCCO)cc2)=N[C@@]1(Cc1ccccc1)C(=O)O | 1.3 | 0.206 (inactive) | -0.329 (inactive) | -1.06 (inactive) | 3.3 | 0.355 (inactive) | -0.0152 | 0.875 | 1.11 | -0.0351 | 1.68 | 0.292 | 0.381 | -1.23 (inactive) | 0.875 | 0.997 | 0.0509 | 0.727 | 0.293 | 1.12 |
| C=CC[C@@]1(C(=O)NCc2ccccc2)N=C(c2ccc(OCCCO)cc2)O[C@@H]1c1ccccc1N=[N+]=[N-] | 1.54 | 0.158 (inactive) | 0.178 (inactive) | 2.21 (inactive) | 3.55 | 0.266 (inactive) | 0.252 | 0.8 | 1.09 | 0.006 | 0.888 | 0.925 | 1.02 | -1.35 (inactive) | 1.22 | -0.119 | -0.104 | 0.751 | -0.295 | 0.817 |
| C=CCOC(=O)[C@@H]1[C@H]2C(=O)O[C@H](c3ccccc3)[C@H](c3ccccc3)N2[C@H](c2ccc(OCCOC(=O)[C@@H]3C[C@@H]4C(=O)N5CCC[C@H]5C(=O)N4[C@@H]3c3ccc(O)cc3)cc2)[C@@]12C(=O)Nc1ccc(I)cc12 | 1.42 | -0.577 (inactive) | 0.687 (inactive) | 2.09 (inactive) | 2.55 | 1.75 (inactive) | -0.207 | 1.51 | 0.565 | -0.242 | 0.544 | -0.627 | -0.257 | -1.98 (inactive) | 0.624 | 1.3 | 0.555 | 0.913 | 0.794 | -0.495 |
| O=C1c2ccccc2[C@@]2(Cc3ccccc3N(CCN3CCOCC3)C2=O)[C@H](c2ccc(CO)cc2)N1Cc1ccccc1 | 1.08 | -0.338 (inactive) | 0.047 (inactive) | -1.78 (inactive) | 1.4 | 0.959 (inactive) | -0.156 | -0.0855 | -0.038 | -0.172 | 0.878 | -0.0074 | 0.278 | -0.765 (inactive) | -0.667 | -1.23 | -1.17 | -0.267 | -0.391 | 0.819 |
| CO[C@H]1O[C@H](CO)[C@@H](OC(=O)Nc2ccc(Br)cc2)[C@H](OC(=O)c2cc3ccccc3[nH]2)[C@H]1OC(=O)c1cc2ccccc2[nH]1 | 1.39 | -1.96 (inactive) | -1.59 (inactive) | -0.654 (inactive) | 2.48 | 2.05 (inactive) | 0.0166 | 0.514 | 0.944 | 0.0686 | 1.23 | 0.165 | 0.24 | -4.44 (inactive) | 1.19 | 1.28 | 0.408 | 0.579 | 0.0104 | 0.227 |
| C[C@]1(C(=O)NC2CC2)c2ccccc2C(=O)N(Cc2cc(C(F)(F)F)cc(C(F)(F)F)c2)[C@H]1c1ccc(CO)cc1 | 1.38 | 0.412 (inactive) | -1.05 (inactive) | -0.0211 (inactive) | 1.32 | 1.08 (inactive) | 0.0868 | 0.829 | 0.967 | -0.0013 | 1.56 | 0.757 | 0.298 | -0.402 (inactive) | 0.711 | 0.948 | 0.279 | 0.865 | 0.585 | 0.592 |
| COC(=O)[C@@]1(Cc2ccc(OC)cc2)[C@H]2c3cc(C(=O)N4CCCC4)n(Cc4ccccc4)c3C[C@H]2CN1C(=O)c1ccccc1 | 0.678 | -0.183 (inactive) | 0.657 (inactive) | 1.12 (inactive) | 3.37 | -0.801 (inactive) | 1.62 | -0.242 | 1.05 | 1.25 | 0.93 | 2.64 | 1.31 | -1.16 (inactive) | 1.31 | 0.472 | 0.801 | 0.413 | -0.505 | 0.651 |

— PubChem BioAssay
